For this assay, the system named is Rolipram. The assay is described as follows: selectivity profile over receptors, transporters, CYPs – biochemical, Ricerca HitProfilingScreen, CYP450, set 2, selectivity assay for GPR7 antagonist project, profiling panel (AID 540345). To be noted: Ricerca radioligand binding/CYP panel, at 10 µM, active compounds read high.

Values without a mark were called inactive. How the calls were made is not given here.

Usually inhibition stands for the percentage by which the read-out fell short of the control.

In the case of `COc1ccc(Oc2c(Cl)cnn(C3c4ccccc4-c4ccccc43)c2=O)cc1`, the inhibition is 5%.
